In the supplement of paper PMC11732987, “Enantioselective OTUD7B fragment discovery through chemoproteomics screening and high-throughput optimisation” (Communications Chemistry, 2025):
A number with no mark means an inactive call.

molecular target: T1, VCPIP1 (UniProt Q96JH7); assay: log2 ratio of Biotin-Ahx-Ub-VS probe labelling (fragment/DMSO); higher = less target engagement (more negative = stronger competition), active = hit call of the paper (q ≤ 0.05, log2 ratio ≤ -1); conditions: compound concentration: 200 uM; treatment time: 3 h
T1 sequence (whole entry): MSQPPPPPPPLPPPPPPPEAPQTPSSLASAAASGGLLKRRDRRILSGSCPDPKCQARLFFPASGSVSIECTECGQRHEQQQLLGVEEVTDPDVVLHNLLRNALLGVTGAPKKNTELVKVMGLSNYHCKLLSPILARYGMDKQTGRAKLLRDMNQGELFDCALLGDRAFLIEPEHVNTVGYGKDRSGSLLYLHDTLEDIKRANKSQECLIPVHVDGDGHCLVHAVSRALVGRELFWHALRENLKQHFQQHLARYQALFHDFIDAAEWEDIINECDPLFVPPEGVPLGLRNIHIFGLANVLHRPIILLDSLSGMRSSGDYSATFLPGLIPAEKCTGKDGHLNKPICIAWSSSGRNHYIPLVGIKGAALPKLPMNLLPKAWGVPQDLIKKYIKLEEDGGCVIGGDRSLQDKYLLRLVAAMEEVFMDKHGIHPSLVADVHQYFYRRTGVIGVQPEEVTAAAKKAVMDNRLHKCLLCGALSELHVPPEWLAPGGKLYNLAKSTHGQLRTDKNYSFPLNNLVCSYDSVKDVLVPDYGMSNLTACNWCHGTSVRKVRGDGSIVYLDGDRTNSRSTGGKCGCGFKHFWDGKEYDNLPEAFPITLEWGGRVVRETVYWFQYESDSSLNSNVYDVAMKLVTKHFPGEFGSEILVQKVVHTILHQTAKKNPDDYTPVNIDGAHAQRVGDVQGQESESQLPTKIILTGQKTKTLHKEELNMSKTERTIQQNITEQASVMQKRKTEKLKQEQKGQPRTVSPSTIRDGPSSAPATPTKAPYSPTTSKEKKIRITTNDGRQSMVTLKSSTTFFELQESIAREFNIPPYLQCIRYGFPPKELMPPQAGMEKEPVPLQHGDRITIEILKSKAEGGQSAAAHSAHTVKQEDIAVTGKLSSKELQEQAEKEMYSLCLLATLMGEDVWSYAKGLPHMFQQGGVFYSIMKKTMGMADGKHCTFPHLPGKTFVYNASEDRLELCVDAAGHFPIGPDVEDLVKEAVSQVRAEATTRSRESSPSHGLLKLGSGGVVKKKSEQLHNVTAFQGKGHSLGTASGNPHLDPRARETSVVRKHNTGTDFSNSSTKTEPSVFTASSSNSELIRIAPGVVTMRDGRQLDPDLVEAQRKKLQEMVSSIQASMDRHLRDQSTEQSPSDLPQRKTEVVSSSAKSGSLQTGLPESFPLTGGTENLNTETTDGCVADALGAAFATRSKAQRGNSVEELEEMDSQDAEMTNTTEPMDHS
Protocol: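 Competitive ABPP in HEK293T cell lysate. Lysates were treated with each chloroacetamide fragment at 200 µM for 3 h, then with Biotin-Ahx-Ub-VS (0.5 µM, 1 h), NeutrAvidin-enriched and analysed by diaPASEF LC-MS/MS. Protein LFQ was median-normalised; average log2 ratio is fragment/DMSO from an unpaired t-test (n=3 treated, n=44 DMSO). Hits: q ≤ 0.05, log2 ratio ≤ -1, unique peptides ≥ 2.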

SMILES | log2 ratio of Biotin-Ahx-Ub-VS probe labelling
O=C(CCl)N[C@H]1CCS(=O)(=O)c2ccccc21 | -0.862
Cl.O=C(CCl)N1CCn2cncc2C1 | -0.196
O=C(CCl)Nc1cc(Cl)ccc1-n1cncn1 | -1.26 (active)
Cc1ccccc1OCC(=O)N1CCN(C(=O)CCl)CC1 | -1.16 (active)
O=C(CCl)N1CCC(OCc2ccccc2F)CC1 | -2.86 (active)
Cl.O=C(CCl)N1CC(c2ccc(Br)cn2)C1 | -1.3 (active)
Cc1c(NC(=O)CCl)c(=O)n(-c2ccccc2)n1C | -0.255
O=C(CCl)Nc1ccc2c(c1)OC(F)(F)O2 | -1.43 (active)
Cl.O=C(CCl)N1CCCC(c2ncc[nH]2)C1 (stereo not given) | -0.387
Cc1cc(NC(=O)CCl)n(-c2ccccc2)n1 | -0.6
Cc1ncc2c(n1)CCN(C(=O)CCl)C2 | 0.323
O=C(O)C1Cc2ccccc2CN1C(=O)CCl (stereo not given) | -0.368
Cc1ccc(CC(NC(=O)CCl)c2ccccn2)cc1.Cl (stereo not given) | -1.64 (active)
O=C(CCl)NC1CCOc2ccccc21 (stereo not given) | -2.21 (active)
Cl.Cn1c(CNC(=O)CCl)nc2cccnc21 | -0.977
O=C(CCl)Nc1ccc(F)cc1F | -0.736
CC1CCc2onc(CNC(=O)CCl)c2C1 (stereo not given) | -1.39 (active)
O=C(CCl)N(C1=CCCCC1)C1CC1 | -0.286
COc1ccc(-c2csc(NC(=O)CCl)n2)cc1 | -1.46 (active)
CN(Cc1nc2ccccc2[nH]1)C(=O)CCl.Cl | -0.467

SMILES | log2 ratio of Biotin-Ahx-Ub-VS probe labelling
Cc1conc1C1CN(C(=O)CCl)C1 | -0.949
CC(=O)C1CCCCN1C(=O)CCl (stereo not given) | -0.0774
O=C(CCl)Nc1ccc(N2CCCC2=O)cc1 | -1.2 (active)
Cl.O=C(CCl)N1CCC(Cc2nccs2)C1 (stereo not given) | -2.29 (active)
CCc1c[nH]c(CNC(=O)CCl)n1.Cl | -0.554
CC(NC(=O)CCl)c1cc2n(n1)CCCC2.Cl (stereo not given) | -0.662
O=C(CCl)N1CCCN(C(=O)c2ccc(Cl)cc2)CC1 | -0.589
O=C(CCl)N1CCC(c2nc3ccccc3o2)CC1 | -2.76 (active)
O=C(CCl)N1CCCCCC1c1ncon1 (stereo not given) | -0.233
CN(C)C(=O)c1ccc(CNC(=O)CCl)cc1 | -0.952
Cc1ccccc1CN(C)C(=O)CCl | -1.46 (active)
Cc1nc(CN2CCCN(C(=O)CCl)CC2)no1.Cl | -0.1
Cc1nnc(C(NC(=O)CCl)c2ccccc2)n1C (stereo not given) | 0.452
O=C(CCl)N1CCOCCC1c1ccccc1 (stereo not given) | -0.265
O=C(CCl)N1CCC(C(=O)N2CCCCCC2)CC1 | -0.246
O=C(CCl)NC1(c2ccc3c(c2)OCCO3)CCCC1 | -0.7
CCN(C(=O)CCl)C1CCS(=O)(=O)C1 (stereo not given) | 0.0777
CNC(=O)C1(NC(=O)CCl)CCCCC1 | -0.262
Cc1ccc(CNC(=O)CCl)nc1C.Cl | -2.09 (active)
CS(=O)(=O)c1ccc(CNC(=O)CCl)cc1 | -1.22 (active)
